# Experimental data published in PubChem BioAssay AID651551 (Sanford-Burnham Center for Chemical Genomics, 2012).
# Molecular target: PEG-3 (UniProt Q6IN02)
# Assay: GAPDH versus PEG-3 reporter suppression – cell-based, luminescence, counter-screen for PEG-3 promoter inhibitor project, SAR follow-up (AID 651551)
# Conditions: HeLa PEG-Prom / GAPDH luciferase reporter, 6 or 24 h, run 1, 6 h; at 99 µM (top of the series)
row,SMILES,inhibition % (higher = more inhibition)
1,Cc1nc(NC(=O)c2ccccc2)sc1-c1csc(Nc2ccccc2)n1,23.9%
2,Cc1ccc(Cl)cc1Nc1nc(-c2sc(NC(=O)c3ccco3)nc2C)cs1,57.5%
3,CCn1nc(C(=O)Nc2nc(-c3ccccn3)cs2)c2ccccc2c1=O,26.9%
4,CCCn1nc(C(=O)Nc2nc3ccccc3s2)c2ccccc2c1=O,38.9%
5,O=C(Nc1nccs1)c1nn(-c2ccccc2)c(=O)c2ccccc12,37.4%
6,Cc1nc(NC(=O)c2ccccc2)sc1-c1csc(Nc2ccccc2Cl)n1,-1.45%
7,CCCn1nc(C(=O)Nc2nc(-c3ccccn3)cs2)c2ccccc2c1=O,25.9%
8,Cc1cc(NC(=O)c2ccccc2)n(-c2nc3ccccc3[nH]2)n1,14.9%
9,Cc1cc(NC(=O)c2ccccc2)n(-c2nc3ccccc3n2C)n1,48.1%
10,COCCCNC(=O)c1ccc(Cn2c(=O)c3ccccc3n(Cc3ccccc3C#N)c2=O)cc1,43.4%
11,COc1ccc(-n2nc(C(=O)NCC(=O)Nc3cccc(OC)c3)c3ccccc3c2=O)cc1,-7.42%
12,Cc1cc(NC(=O)c2cccc(C)c2C)n(-c2nc3ccccc3[nH]2)n1,20.4%
13,Cc1nc(NC(=O)c2ccccc2)sc1-c1csc(Nc2cccc(Cl)c2C)n1,37.4%
14,Cc1cc(NC(=O)c2ccccc2C)n(-c2nc3ccccc3[nH]2)n1,32.8%
15,Cc1cc(NC(=O)c2ccccc2C(F)(F)F)n(-c2nc3ccccc3[nH]2)n1,92.7%
16,COc1ccc(-n2nc(C(=O)NCC(=O)Nc3ccc(OC)c(OC)c3)c3ccccc3c2=O)cc1,23.9%
17,COc1ccc(-n2nc(C(=O)NCC(=O)Nc3cc(OC)c(OC)c(OC)c3)c3ccccc3c2=O)cc1OC,6.02%
18,COc1ccccc1Nc1nc(-c2sc(NC(=O)c3ccco3)nc2C)cs1,12%
19,CCn1cc(C(=O)NCc2ccco2)c(=O)c2cc(S(=O)(=O)N3CCCC3)ccc21,19.5%
20,O=C(Nc1nc(-c2ccccc2)cs1)c1nn(-c2ccccc2)c(=O)c2ccccc12,-1.45%
21,O=C(Nc1nc2ccccc2s1)c1nn(-c2ccccc2)c(=O)c2ccccc12,-4.43%
22,COc1ccc(Cl)cc1Nc1nc(-c2sc(NC(=O)c3ccccc3)nc2C)cs1,49.3%
23,CCCn1nc(C(=O)Nc2nc(-c3ccncc3)cs2)c2ccccc2c1=O,19.5%
